Reference: ChEMBL document CHEMBL1157539, “Thousands of chemical starting points for antimalarial lead identification” (Nature, 2010)

Columns and labels:
Type in all cases: functional
[1] = tested on: Plasmodium falciparum; experiment: GSK_TCMDC: Inhibition of Plasmodium falciparum 3D7 in whole red blood cells, using parasite LDH activity as an index of growth. Test compounds present at 2uM
[2] = tested on: Plasmodium falciparum; experiment: GSK_TCMDC: Inhibition of Plasmodium falciparum Dd2 in whole red blood cells, using parasite LDH activity as an index of growth. Test compounds present at 2uM
[3] = tested on: HepG2; experiment: GSK_TCMDC: Percent inhibition of human HepG2 cell line. Test compounds present at 10uM.

SMILES | Inhibition [1] [%] | Inhibition [2] [%] | Inhibition [3] [%]
Cc1cc(Oc2cc(NC(=O)c3sc4ncn(Cc5ccccc5F)c(=O)c4c3C)cc([N+](=O)[O-])c2)ccc1Cl | 94 | 24 | 2
CN1CCN(CCCN(Cc2cccc(-c3cccc(CNCCc4ccccc4)c3)c2)C(=O)Nc2ccccc2)CC1.O=C(O)C(F)(F)F | 97 | 82 | 92
Cc1cc2nc(-c3ccc(OCC(=O)NCc4cccc(C(F)(F)F)c4)cc3)[nH]c2cc1C | 94 | 1 | 4
